Mcl1-Noxa inh – Mcl-1/Noxa binding inhibitors, primary screen, biochemical, TR-FRET, 1536-well | AID 1022, 2008 | inhibition, % at 21.7 µM | TR-FRET Mcl-1/Noxa peptide binding, 2 h | 1.5% of 220,000 active;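 active = compounds that cut the protein-peptide binding signal by more than 50% relative to plate controls in a single-dose test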;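 also: His-tagged Mcl-1 with rhodamine Noxa BH3 peptide and terbium anti-His antibody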
Target sequence (Q07820 whole entry, looked up): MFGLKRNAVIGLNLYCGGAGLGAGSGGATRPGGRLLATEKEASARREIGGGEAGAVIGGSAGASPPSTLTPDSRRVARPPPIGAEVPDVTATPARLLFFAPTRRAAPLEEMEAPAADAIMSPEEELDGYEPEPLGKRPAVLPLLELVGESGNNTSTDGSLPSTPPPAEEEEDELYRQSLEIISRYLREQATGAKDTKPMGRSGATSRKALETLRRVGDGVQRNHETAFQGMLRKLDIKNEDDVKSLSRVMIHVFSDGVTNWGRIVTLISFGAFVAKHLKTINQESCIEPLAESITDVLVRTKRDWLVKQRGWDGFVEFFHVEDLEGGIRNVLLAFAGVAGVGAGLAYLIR
Mcl1-Bid inh – Mcl-1/Bid binding inhibitors, primary screen, biochemical, TR-FRET, 1536-well | Induced myeloid leukemia cell differentiation protein Mcl-1 (Homo sapiens), Q07820 | TR-FRET Mcl-1/Bid-Dy647 peptide binding | inhibition, % at 21.7 µM | 0.97% of 220,000 active | AID 1021, 2008;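 active = compounds that cut the binding signal by more than half at the single screening dose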;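 also: His-tagged Mcl-1 with europium anti-His antibody binding Bid BH3 peptide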
MCL1 BIM primary – inhibitors of MCL1 binding to BIM-BH3, primary screen, biochemical, fluorescence polarization; 0.68% of 320,000 active; Induced myeloid leukemia cell differentiation protein Mcl-1 (Homo sapiens), Q07820; inhibition, % at 10.9 µM; GST-MCL1 / FITC-Bim-BH3 fluorescence polarization;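 active = inhibition above the mean inhibition of all tested compounds plus 3 SD, set per campaign, cut at about 40% in these data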;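 also: higher means more loss of mP so more displacement of Bim peptide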
Bim-Mcl-1 – inhibitors of Bim peptide binding to Mcl-1, primary screen, biochemical, bead-based flow cytometry, multiplex. Induced myeloid leukemia cell differentiation protein Mcl-1 (Homo sapiens), Q07820. Bim peptide-Mcl-1 binding. inhibition, % at 10 µM. 0.1% of 190,000 active; in the data active = inhibition above about 40%
BCLXL inh – inhibitors of human Bcl-xL, primary screen, biochemical, fluorescence polarization, HTS | Bcl-2-like protein 1 (Homo sapiens), Q07817 | GST-Bcl-xL / FITC-Bim BH3 peptide fluorescence polarization | inhibition, % at 10.9 µM | 0.7% of 320,000 active | AID 2129, 2009;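 active = inhibition above the mean of all tested compounds plus 3 SD, cutoff set per campaign, cut at about 30% in these data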;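 also: inhibitors lower millipolarization by displacing the labeled peptide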
Target sequence (Q07817 whole entry, looked up): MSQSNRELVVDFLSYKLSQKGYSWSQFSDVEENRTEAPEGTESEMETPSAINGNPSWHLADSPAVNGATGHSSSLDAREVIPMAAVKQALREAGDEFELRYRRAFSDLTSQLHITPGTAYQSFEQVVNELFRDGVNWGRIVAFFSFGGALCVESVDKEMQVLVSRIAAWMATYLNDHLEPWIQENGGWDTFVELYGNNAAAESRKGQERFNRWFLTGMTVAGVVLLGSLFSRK
GLD-1 TGE inh – GLD-1/TGE RNA complex disruptors, primary screen, biochemical, fluorescence polarization. Female germline-specific tumor suppressor gld-1 (Caenorhabditis elegans), Q17339. purified GLD-1 + fluorescein TGE RNA. inhibition, % at 5.96 µM. 0.44% of 320,000 active;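 active = percent inhibition above a per-plate cutoff, the plate mean of test compounds plus 3 SD, cut at about 30% in these data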
Hits are given with their value; – = inactive; · = not tested or not shown. This is a sample that favours compounds with a hit; in the whole collection about 2.3% have one here.

SMILES	Mcl1-Noxa inh	Mcl1-Bid inh	MCL1 BIM primary	Bim-Mcl-1	BCLXL inh	GLD-1 TGE inh
Cc1ccc(-n2c(SCC(=O)NCc3ccco3)nnc2-c2cccnc2)cc1	–	–	–	–	–	–
CCC1CCCCN1C(=O)c1ccc(OC2CCN(C(=O)C3CC3)CC2)cc1 (stereo not drawn)	–	–	–	–	–	–
COc1ccc(CN2C(=O)c3cccnc3C2Nc2ccc(OC)c(Cl)c2)cc1 (stereo not drawn)	–	70	–	–	–	–
COCCCN=C1NN=C(c2cc(C)n(Cc3ccco3)c2C)CS1	–	–	–	–	–	–
OCCNc1c2ccccc2nc2c(F)c(F)c(F)c(F)c12	–	–	–	–	30	–
COc1ccc(C(=O)N2c3ccccc3CC2C)cc1OC (stereo not drawn)	74	–	–	–	–	–
CN(C)CCOc1ccccc1C(C)(C)C	–	63.3	–	–	–	–
CC12CCC(=O)N1C(C(=O)N1CCN(S(=O)(=O)c3ccc(F)c(F)c3)CC1)CS2 (stereo not drawn)	·	·	–	·	–	–
O=[N+]([O-])c1cc(Cl)cc(/C=N\Nc2ccccn2)c1O	–	73	–	–	–	–
CC(=O)Oc1ccc(C2OC(=O)c3ccccc3N2C(C)=O)cc1 (stereo not drawn)	–	–	–	–	–	–
Fc1cccc(CNc2ncnc3cc(Cl)ccc23)c1F	·	·	–	·	–	–
O=c1[nH]c(Nc2ccccc2)cc2ccccc12	–	–	–	–	54	55
O=C(O)CCCN1C(=O)/C(=C/c2ccc(-c3nc4ccccc4s3)o2)SC1=S	102	53	–	–	–	–
Cc1ccc(-c2nc(CN(Cc3c(C)nn(C)c3C)C(C)C)c(C)o2)o1	–	–	–	–	–	–
CNc1ccc(Br)cc(C(=O)/C=C/c2ccc(OC)cc2OC)c1=O	76	–	–	–	–	–
COc1ccc2nc(C)cc(SCC(=O)NNC(=O)COc3cccc4ccccc34)c2c1	–	52	–	–	–	–
COc1ccc(N2Cc3cccc(C(=O)O)c3C2=O)cc1	79	–	–	–	–	–
O=C(Nc1cccc(S(=O)(=O)N2CCCCCC2)c1)C1CCN(C(=O)c2ccc(F)cc2)CC1	·	·	–	·	–	–
Cc1ccccc1OCCCn1c(CO)nc2ccccc21	–	–	–	–	–	–
COC(=O)c1cc(-c2ccc(S(=O)(=O)N3CCCCC3)cc2)c(C(F)(F)F)s1	–	–	–	·	–	–
COc1ccc(S(=O)(=O)N2CCC(C(=O)NC3CCCCC3C)CC2)cc1 (stereo not drawn)	·	·	–	·	–	–
Cc1cc(C)c(S(=O)(=O)N2CCN(C(=O)CN3C(=O)NC4(CCCC4)C3=O)CC2)c(C)c1	·	·	–	·	–	–
Cc1cccc(NC(=S)NC2CCN(Cc3ccccc3)CC2)c1C	–	–	–	–	–	–
O=C(/C=C1\C(=O)Nc2ccccc21)/C=C1\C(=O)Nc2ccccc21	102	92	·	·	·	·
COC(CNC(=O)c1ccc2nc(-c3cccs3)c(-c3cccs3)nc2c1)OC	–	94	–	–	–	–
SMILES	Mcl1-Noxa inh	Mcl1-Bid inh	MCL1 BIM primary	Bim-Mcl-1	BCLXL inh	GLD-1 TGE inh
Cc1ncsc1CCOC(=O)c1cccnc1	–	54	–	–	–	–
CCOC(=O)c1c(NC(=O)c2cc(-c3ccc(Cl)s3)nc3ccccc23)sc(C(N)=O)c1C	–	61	–	–	–	–
O=C(Nc1ccc(Cl)c(Cl)c1)Nc1nc(-c2ccccc2)cs1	51.1	–	–	–	–	–
CCCCn1c(-c2cccc(Br)c2)nc2cc3[nH]c(=O)c(C(C)C)nc3cc21	·	·	–	·	31.1	–
O=C(/C=C/c1c[nH]c2ccccc12)c1ccccc1	–	–	–	–	–	–
OCC[n+]1ccc(/C=C/c2c[nH]c3ccccc23)cc1	–	–	–	–	–	50
O=C(Cc1cccs1)NCc1ccccc1Br	·	·	–	·	–	–
O=C(OCC(=O)N1CCCC1=O)c1ccc(Cl)cc1[N+](=O)[O-]	·	·	–	·	–	–
N#Cc1c(NC(=O)c2cccc(S(=O)(=O)Nc3ccc(C(=O)O)cc3)c2)sc2c1CCCC2	77	–	–	·	–	–
C=CCn1c(SCc2ccc(C#N)cc2)nnc1-c1cccc(OC)c1	–	94.6	–	–	–	–
NS(=O)(=O)c1cc2c(cc1Cl)NC(Cc1ccccc1)NS2(=O)=O (stereo not drawn)	–	97.4	–	·	–	–
Cc1nccc(-c2cccc(NC(=O)c3ccccc3Cl)c2)n1	–	–	–	·	–	–
O=C(NCc1ccc(F)cc1)c1c2c(nc3ccccc13)CCC2	77	–	–	–	–	–
COc1ccccc1-c1nc(SCC(=O)N(C)c2ccccc2)c2c(=O)n(C)c(=O)n(C)c2n1	–	57	–	–	–	–
Cc1ccc(S(=O)(=O)N(C(=O)c2ccncc2)c2ccc(OC(=O)c3ccncc3)c3ccccc23)cc1	59	–	–	–	–	–
COc1cccc(-c2nc(NCCN3CCOCC3)c3ccccc3n2)c1O	51.3	–	–	–	–	–
Cc1cc(C)cc(NC(=O)CCCCCN2C(=O)[C@@H]3Cc4ccccc4CN3C2=O)c1	·	·	–	·	–	–
O=C(CSc1ncccn1)NCc1cccc(Cl)c1	–	–	–	–	–	–
CCC(C)(C)NC(=O)C(C(C)C)N(CC1CCCO1)C(=O)CNS(=O)(=O)c1ccccc1 (stereo not drawn)	·	·	–	·	–	–
COc1cc2c(cc1OC)CC(C(=O)NCc1ccccc1)NC2 (stereo not drawn)	·	·	–	·	–	–
Cc1csc2nc(CSc3nc4ccccc4o3)cn12	51.1	–	–	–	–	–
C/C(CC(=O)Nc1ccccn1)=N\NC(=O)c1ccc([N+](=O)[O-])cc1Cl	·	·	–	·	–	–
COc1ccc(Cn2c(=N)c(C(=O)NC3CCCCC3)cc3c(=O)n4ccccc4nc32)cc1	·	·	–	·	–	–
COc1ccccc1CNC(=O)C1CC2Cn3c(nc4cc(C)c(C)cc43)C2N1C (stereo not drawn)	·	·	–	·	–	–
Cc1ccc(CN2CCN(C(=O)c3ccco3)CC2)cc1	–	–	–	–	–	–
O=C(NC[C@@H]1CCCO1)c1cccc2c1C(=O)c1ccc(N3CCOCC3)cc1S2(=O)=O	·	·	·	·	·	–
Cc1ccc(NC(=S)N/N=C2\CC(C)(C)Oc3ccc(O)cc32)cc1	–	–	–	–	–	–
